ChEMBL document CHEMBL3988442, “University of Dundee, Small-Polar-MMV Screening Library” (2021)
For some of these results: Measured potencies and affinities stand elsewhere.

Key:
Design in all cases: scale not given: direction of the effect not stated beside the values
[1] = target: Protein translocase subunit SecA (Escherichia coli (strain K12)) (UniProt P10408); assay: Assay to Identify E. coli SecA ATPase Inhibitors; format: functional; settings: 30 µM
[2] = target: T1, Ubiquitin-activating enzyme e1, putative (Leishmania donovani (strain BPK282A1)) (UniProt E9BSI1); assay: Leishmania donovani Ubiquitin Activating Enzyme (LdE1); format: functional; settings: 30 µM
T1 sequence (whole entry): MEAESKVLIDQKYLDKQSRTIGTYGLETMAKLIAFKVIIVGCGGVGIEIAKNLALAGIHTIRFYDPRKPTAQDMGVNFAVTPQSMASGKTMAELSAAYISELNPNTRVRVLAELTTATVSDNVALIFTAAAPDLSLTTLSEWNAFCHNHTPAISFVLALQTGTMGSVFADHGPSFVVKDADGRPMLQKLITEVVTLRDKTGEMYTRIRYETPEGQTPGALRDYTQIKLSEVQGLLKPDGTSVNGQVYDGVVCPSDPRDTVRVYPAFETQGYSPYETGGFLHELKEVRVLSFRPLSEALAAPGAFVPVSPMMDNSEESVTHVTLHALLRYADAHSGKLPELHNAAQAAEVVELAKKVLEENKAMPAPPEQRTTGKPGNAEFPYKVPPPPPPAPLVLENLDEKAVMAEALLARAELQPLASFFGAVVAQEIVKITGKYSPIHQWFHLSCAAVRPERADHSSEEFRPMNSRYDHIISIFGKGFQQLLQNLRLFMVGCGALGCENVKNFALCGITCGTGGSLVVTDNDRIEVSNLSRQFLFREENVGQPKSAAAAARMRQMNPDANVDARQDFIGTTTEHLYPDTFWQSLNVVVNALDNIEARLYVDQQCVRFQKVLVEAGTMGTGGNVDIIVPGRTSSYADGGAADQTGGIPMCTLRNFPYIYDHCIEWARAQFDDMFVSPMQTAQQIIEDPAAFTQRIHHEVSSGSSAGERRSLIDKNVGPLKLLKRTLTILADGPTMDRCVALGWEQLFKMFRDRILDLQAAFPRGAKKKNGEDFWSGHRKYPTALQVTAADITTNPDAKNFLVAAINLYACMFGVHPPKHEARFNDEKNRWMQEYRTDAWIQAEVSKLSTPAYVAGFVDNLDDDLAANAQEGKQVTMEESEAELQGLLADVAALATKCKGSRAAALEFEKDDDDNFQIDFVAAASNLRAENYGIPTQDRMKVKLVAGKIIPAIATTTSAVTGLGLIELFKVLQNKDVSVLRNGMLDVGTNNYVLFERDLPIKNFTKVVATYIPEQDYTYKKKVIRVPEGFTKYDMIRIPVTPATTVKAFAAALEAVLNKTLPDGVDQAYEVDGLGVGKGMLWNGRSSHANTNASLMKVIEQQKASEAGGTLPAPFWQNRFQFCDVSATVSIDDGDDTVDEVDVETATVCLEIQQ

[3] = target: AMP-activated protein kinase, AMPK (Homo sapiens) (UniProt P54646+O43741+P54619+Q9UGJ0+Q9Y478+Q13131+Q9UGI9); assay: AMP-dependent Kinase enzyme assay. An in vitro enzyme assay that detects ADP turnover that is directly proportional to AMPK activity. This uses naive AMPK that is activated during the assay with MK-8722; format: functional; settings: 30 µM
[4] = target: Sialic acid-binding Ig-like lectin 9 (Homo sapiens) (UniProt Q9Y336); assay: Hs-Siglec9 ALPHAscreen SOP 20170721; settings: 10 µM
Trypanosoma cruzi = assay: Trypanosoma cruzi phosphomannomutase and mannose-1-phosphate guanylyltransferase assay; format: functional; settings: 10 µM
[5] = target: T2, Arginase-2, mitochondrial (Homo sapiens) (UniProt P78540); assay: in vitro enzyme assay to detect the production of urea directly proportional to the activity of Arginase II; format: functional; settings: 33.3 µM; further: in the data most compounds retested in dose-response had high values
T2 sequence (whole entry): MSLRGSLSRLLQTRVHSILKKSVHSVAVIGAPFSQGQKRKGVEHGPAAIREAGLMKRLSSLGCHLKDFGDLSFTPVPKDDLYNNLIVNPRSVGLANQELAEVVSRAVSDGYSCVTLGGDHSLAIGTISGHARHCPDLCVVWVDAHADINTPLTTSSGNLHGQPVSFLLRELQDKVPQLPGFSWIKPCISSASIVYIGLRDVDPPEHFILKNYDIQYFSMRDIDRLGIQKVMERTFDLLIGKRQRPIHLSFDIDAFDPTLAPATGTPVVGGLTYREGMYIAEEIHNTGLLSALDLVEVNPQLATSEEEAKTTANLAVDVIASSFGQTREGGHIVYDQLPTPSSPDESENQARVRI

[6] = target: T3, Proteasome subunit beta (Trypanosoma cruzi) (UniProt O96673); assay: Trypanosoma cruzi proteasome chymotrypsin-like activity (TcProtChymo) assay.; further: in the data most compounds retested in dose-response had high values; format: functional; settings: 9.37 µM
T3 sequence (whole entry): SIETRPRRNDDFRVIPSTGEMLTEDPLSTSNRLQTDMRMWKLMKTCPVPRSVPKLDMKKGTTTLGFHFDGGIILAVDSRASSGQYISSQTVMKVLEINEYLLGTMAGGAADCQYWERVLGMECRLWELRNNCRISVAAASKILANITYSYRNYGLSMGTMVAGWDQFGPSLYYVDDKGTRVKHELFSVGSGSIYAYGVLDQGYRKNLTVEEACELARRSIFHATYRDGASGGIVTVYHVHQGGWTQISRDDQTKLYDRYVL

Homo sapiens = organism: Homo sapiens; assay: To identify inhibition of the IFN signalling (Jak-Stat) pathway via expression of an eGFP reporter gene under the control of an IFN-stimulated response element (ISRE) containing MxA promoter.; format: functional; settings: 30 µM
[7] = target: T4, Tyrosyl-tRNA synthetase, putative (Trypanosoma cruzi (strain CL Brener)) (UniProt Q4DSP6); assay: Trypanosoma cruzi tyrosyl tRNA synthetase (TcYRS) _High Tyrosine SOP; format: functional; settings: 30 µM; further: in the data most compounds retested in dose-response had high values
T4 sequence (whole entry): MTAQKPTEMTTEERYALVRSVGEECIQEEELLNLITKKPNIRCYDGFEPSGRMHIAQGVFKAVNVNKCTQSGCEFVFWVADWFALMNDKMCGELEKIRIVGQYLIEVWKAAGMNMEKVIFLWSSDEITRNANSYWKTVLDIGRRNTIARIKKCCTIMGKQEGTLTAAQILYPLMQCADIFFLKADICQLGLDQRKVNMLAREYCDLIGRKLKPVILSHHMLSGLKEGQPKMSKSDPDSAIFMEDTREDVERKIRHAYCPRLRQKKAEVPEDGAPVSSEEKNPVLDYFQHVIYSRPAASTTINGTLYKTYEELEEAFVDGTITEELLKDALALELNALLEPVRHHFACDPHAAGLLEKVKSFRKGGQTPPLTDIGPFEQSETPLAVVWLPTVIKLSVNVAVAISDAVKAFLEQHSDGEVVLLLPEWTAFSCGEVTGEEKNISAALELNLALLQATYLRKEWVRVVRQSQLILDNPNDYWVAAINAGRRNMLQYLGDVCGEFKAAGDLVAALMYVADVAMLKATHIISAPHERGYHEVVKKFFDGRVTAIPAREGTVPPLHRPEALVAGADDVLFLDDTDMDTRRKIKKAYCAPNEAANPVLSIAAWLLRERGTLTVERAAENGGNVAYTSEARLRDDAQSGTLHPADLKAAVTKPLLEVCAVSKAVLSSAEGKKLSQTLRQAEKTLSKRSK

[8] = target: T4, Tyrosyl-tRNA synthetase, putative (Trypanosoma cruzi (strain CL Brener)); assay: Trypanosoma cruzi tyrosyl tRNA synthetase (TcYRS) SOP; format: functional; settings: 30 µM
[9] = target: Chromo domain-containing protein 1 (Saccharomyces cerevisiae (strain ATCC 204508 / S288c) (Baker's yeast)) (UniProt P32657); assay: ScCHD-1 Enzyme Inhibition Assay; format: functional; settings: 30 µM; further: in the data most compounds retested in dose-response had high values
Chain of Chromo domain-containing protein 1 (Saccharomyces cerevisiae (strain ATCC 204508 / S288c) (Baker's yeast)) (P32657 whole entry, the tested form may be a part): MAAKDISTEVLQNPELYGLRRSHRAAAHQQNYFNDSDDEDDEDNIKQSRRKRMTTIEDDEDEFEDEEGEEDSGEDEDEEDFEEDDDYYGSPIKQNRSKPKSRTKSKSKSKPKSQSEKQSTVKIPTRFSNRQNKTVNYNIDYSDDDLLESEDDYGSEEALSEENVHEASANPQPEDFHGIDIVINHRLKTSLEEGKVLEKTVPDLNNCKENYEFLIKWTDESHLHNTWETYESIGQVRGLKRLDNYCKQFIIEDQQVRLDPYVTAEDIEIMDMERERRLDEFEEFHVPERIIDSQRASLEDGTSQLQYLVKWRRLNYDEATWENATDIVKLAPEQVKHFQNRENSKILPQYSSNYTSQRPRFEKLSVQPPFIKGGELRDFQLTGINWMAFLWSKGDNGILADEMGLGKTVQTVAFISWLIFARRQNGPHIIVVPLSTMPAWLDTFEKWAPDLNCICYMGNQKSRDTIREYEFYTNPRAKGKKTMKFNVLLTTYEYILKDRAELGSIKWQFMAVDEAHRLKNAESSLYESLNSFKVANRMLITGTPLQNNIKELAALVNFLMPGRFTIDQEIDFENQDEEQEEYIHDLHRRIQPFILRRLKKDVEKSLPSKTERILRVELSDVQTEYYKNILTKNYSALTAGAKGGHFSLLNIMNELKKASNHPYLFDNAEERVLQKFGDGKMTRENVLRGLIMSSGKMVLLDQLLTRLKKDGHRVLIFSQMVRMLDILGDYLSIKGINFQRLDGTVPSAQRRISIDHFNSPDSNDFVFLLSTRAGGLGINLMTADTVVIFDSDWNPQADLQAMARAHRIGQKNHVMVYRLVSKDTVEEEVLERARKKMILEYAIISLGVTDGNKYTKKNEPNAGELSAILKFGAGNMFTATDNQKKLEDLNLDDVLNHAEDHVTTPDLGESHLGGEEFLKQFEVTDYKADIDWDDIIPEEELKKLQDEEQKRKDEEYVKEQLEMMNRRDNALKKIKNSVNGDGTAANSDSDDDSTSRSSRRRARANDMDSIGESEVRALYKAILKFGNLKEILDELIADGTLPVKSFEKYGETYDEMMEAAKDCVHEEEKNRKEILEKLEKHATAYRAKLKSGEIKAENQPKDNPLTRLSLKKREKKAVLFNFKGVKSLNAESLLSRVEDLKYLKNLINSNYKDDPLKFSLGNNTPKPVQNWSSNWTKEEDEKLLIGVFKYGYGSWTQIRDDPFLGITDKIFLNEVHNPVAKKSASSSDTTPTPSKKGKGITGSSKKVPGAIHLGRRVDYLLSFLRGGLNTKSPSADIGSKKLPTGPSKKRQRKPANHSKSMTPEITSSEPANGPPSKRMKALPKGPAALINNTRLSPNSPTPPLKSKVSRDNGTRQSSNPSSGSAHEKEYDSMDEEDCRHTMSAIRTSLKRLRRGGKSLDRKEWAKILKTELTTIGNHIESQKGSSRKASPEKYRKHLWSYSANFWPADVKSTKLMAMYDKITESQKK

Chain of Protein translocase subunit SecA (Escherichia coli (strain K12)) (P10408 whole entry): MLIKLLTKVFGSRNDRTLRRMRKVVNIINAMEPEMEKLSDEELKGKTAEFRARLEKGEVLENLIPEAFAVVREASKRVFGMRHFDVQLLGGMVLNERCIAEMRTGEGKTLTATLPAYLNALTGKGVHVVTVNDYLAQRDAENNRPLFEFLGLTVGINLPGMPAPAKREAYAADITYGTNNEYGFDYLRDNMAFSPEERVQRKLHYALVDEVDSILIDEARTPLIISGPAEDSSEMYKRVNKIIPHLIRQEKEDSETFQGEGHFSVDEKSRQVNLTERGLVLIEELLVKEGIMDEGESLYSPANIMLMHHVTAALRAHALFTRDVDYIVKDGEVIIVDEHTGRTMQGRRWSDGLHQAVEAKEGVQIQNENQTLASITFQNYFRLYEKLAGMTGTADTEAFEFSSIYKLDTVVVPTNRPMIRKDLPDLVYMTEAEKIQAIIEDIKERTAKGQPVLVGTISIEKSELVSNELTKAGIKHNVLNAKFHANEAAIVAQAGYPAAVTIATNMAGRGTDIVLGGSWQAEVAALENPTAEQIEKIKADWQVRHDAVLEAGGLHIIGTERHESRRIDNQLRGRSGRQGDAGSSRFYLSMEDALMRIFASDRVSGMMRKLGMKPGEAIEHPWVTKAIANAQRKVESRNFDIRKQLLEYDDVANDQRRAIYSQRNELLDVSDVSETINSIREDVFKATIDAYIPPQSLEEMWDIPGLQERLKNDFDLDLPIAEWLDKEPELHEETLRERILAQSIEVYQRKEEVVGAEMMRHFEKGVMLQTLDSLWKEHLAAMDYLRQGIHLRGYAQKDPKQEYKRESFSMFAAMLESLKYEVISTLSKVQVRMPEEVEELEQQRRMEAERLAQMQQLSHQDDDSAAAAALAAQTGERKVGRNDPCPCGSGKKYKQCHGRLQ
Chain of Sialic acid-binding Ig-like lectin 9 (Homo sapiens) (Q9Y336 whole entry): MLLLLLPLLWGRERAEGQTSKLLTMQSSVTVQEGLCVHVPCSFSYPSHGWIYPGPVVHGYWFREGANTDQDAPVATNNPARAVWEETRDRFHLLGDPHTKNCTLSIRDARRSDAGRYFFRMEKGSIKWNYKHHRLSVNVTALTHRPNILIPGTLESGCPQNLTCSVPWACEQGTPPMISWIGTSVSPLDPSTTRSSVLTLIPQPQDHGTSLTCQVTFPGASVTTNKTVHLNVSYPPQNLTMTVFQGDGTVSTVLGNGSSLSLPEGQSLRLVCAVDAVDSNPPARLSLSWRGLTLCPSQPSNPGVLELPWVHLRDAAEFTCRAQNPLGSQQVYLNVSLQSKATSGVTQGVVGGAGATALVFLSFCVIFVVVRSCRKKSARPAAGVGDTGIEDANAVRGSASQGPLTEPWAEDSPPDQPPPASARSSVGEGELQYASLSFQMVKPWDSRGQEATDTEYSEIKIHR

Structure (SMILES)	Percent Effect [1] [%]	Percent Effect [2] [%]	Percent Effect [3] [%]	Percent Effect [4] [%]	Percent Effect (Trypanosoma cruzi) [%]	Percent Effect [5] [%]	Percent Effect [6] [%]	Percent Effect (Homo sapiens) [%]	Percent Effect [7] [%]	Percent Effect [8] [%]	Percent Effect [9] [%]
Cc1nc(C2(O)CCCNCC2)sc1CCOc1ccc(Cl)cc1 (stereo not drawn)	-4.62	6.76	17.1	1.33	-3.56	-2.09	6.4	33.8	4.3	11.7	-12.8
Cc1cc(C)n(Cc2cccc(C(=O)NCCN3CCOCC3)c2)n1	6.23	5.2	-1.94	1.34	-6.59	-6.9	24.3	9.8	5.38	16.1	-2.63
Cc1cnn(CC2CCCN2Cc2coc(-c3cccs3)n2)c1 (stereo not drawn)	-6.03	0	3.45	-6.51	-1.37	0.909	1.77	5.98	2.15	10	-1.19
C=Cc1ccc(C(=O)N2CCCC(Nc3ccc(F)cc3)C2)cc1 (stereo not drawn)	-3.33	8.11	2.02	27.7	7.72	0.952	3.97	2.82	2.65	19.5	-11.2
O=S(=O)(Nc1cnn(C2CCOCC2)c1)c1ccc(F)c(F)c1	-2.82	-2.6	-3.09	9.32	-5.03	-8.39	8.01	-0.875	-1.06	3.85	-2.49
CC(NC(=O)NCCCn1ccnc1)c1ccc2c(c1)OCCCO2 (stereo not drawn)	-3.41	2.7	-7.49	-2.67	-8.08	5.36	-0.539	12.7	1.98	1.22	2.18
N#CC1(C(=O)NCCCNc2ccc(C(F)(F)F)cn2)CCCC1	0.186	-2.63	6.89	5.29	0.376	1.53	7.18	23	2.45	4.88	-0.995
CC(=O)c1ccccc1C(=O)NCC1(CO)CC1	-0.313	10.8	-5.63	7.79	1.16	-4.29	3.79	21.2	4.76	-4.88	-0.424
